# In PubChem BioAssay AID624114 (Johns Hopkins Ion Channel Center, 2012):
# Out of some 4,000 compounds screened, about 15 (0.4%) were called active.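 The calls were made as follows: active = calcium fluorescence ratio, averaged over duplicates, at least 3 SD of the buffer-well ratio, meaning a nonspecific response in receptor-free cells; inactive = the rest.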 The list is a sample of the results.
# Assay: calcium response in parental HEK293 cells, primary screen, counter-screen for MrgX1 allosteric activator project, cell-based, Fluo-4 calcium flux, duplicate (AID 624114);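 also: untransfected parental HEK293 lacking MrgX1 used as counterscreen for MrgX1 allosteric activators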
# Conditions: Fluo-4 fluorescence ratio, at 10 µM
row,Compound,outcome
1,O=C(NC1CCCCC1)C1c2ccccc2C(=O)N1Cc1ccco1 (stereo not drawn),inactive
2,Cc1cc2oc3ccc(NCCC4CCCN4C)cc3c(=O)c2cc1C (stereo not drawn),inactive
3,COCCCNC(=O)C1CCN(c2ccc(N3CCOCC3)nn2)CC1,inactive
4,Cc1cc(Br)ccc1NC(=O)c1cnc(N2CCN(c3ccccn3)CC2)c2ccccc12,inactive
5,Cc1ccc(S(=O)(=O)N(C)c2nc3ccccc3n3c(C(C)C)nnc23)cc1,inactive
6,CC1CCN(S(=O)(=O)c2nnc(NC(=O)COc3ccccc3F)s2)CC1,inactive
7,Cc1ccc(-c2nn(C(C)(C)C)c3ncnc(N)c23)cc1,inactive
8,CCC1CCCCN1CCNC(=O)c1[nH]c(C)c(C(C)=O)c1C (stereo not drawn),inactive
9,O=C(CSc1ncccn1)NC(=O)NCc1ccccc1,inactive
10,CC1CCCCN1S(=O)(=O)c1ccc(C(=O)Nc2nnc(-c3cccs3)o2)cc1 (stereo not drawn),inactive
11,O=C(Nc1nc2c(F)cc(F)cc2s1)C1COc2ccccc2O1 (stereo not drawn),inactive
12,O=C1C(=O)N(CC2COc3ccccc3O2)c2ccccc21 (stereo not drawn),inactive
13,COc1cccc(CNC(=O)C2CCN(S(=O)(=O)c3cccc4cccnc34)CC2)c1,inactive
14,COc1ccc(C(=O)NC(=S)NNC(=O)CCc2ccccc2)cc1,inactive
15,CCOC(=O)C1=C(O)/C(=C/c2cc(C)n(-c3ccccc3)c2C)N=C1C,inactive
16,Cc1ccc2nc(Nc3ccccc3)cc(C)c2c1,inactive
17,Cc1ccc(Cc2cnc(N)s2)o1,inactive
18,O=C(CSc1nncn1-c1cccnc1)N1CCOCC1,inactive
19,COc1ccc(OC)c(C(=O)c2ccc(Cl)cc2)c1,inactive
20,CCCc1cc(=S)n2c([nH]c3ccccc32)c1C#N,inactive
21,Nc1cc(OC(=O)c2ccccc2Br)nn1S(=O)(=O)c1ccccc1,inactive
22,CC(C)(C)n1c(=O)[nH]c2c(c1=O)CCC2,inactive

row,Compound,outcome
1,CCOC1CCCCC1NS(=O)(=O)c1ccc(Cl)cc1 (stereo not drawn),inactive
2,C=CCOc1cccc(C2C(C(=O)c3ccc(C)o3)=C(O)C(=O)N2c2nnc(C)s2)c1 (stereo not drawn),inactive
3,Cc1cccc(-n2c(Cc3cc(=O)[nH]c(=O)[nH]3)nnc2SC(C)C)c1,inactive
4,O=C1CCCc2c1nc(-c1cccc(Cl)c1)n2O,inactive
5,Cc1nc(N2CCN(c3ccccn3)CC2)c2c(C)c(C(=O)Nc3ccc(F)c(Cl)c3)sc2n1,inactive
6,Cc1cc(C)n(CCNC(=O)CC2C(=O)NCCN2Cc2ccc(C)o2)n1 (stereo not drawn),inactive
7,COc1ccc(S(=O)(=O)N2CCN(C(=O)NC3CCCCC3)CC2)cc1,inactive
8,CCCCC(=O)Nc1ccc2c(c1)C(=O)NC2=O,inactive
9,Cc1nn(-c2ccccc2)c(C)c1NC(=O)COc1ccc(Cl)cc1Cl,inactive
10,Cc1ccc(-n2[nH]c(C)c(/C=N/N3C(=O)c4cccc5cccc(c45)C3=O)c2=O)cc1,inactive
11,COC(=O)Cc1cc(=O)n(-c2nc3ccccc3s2)[nH]1,inactive
12,O=C1C(Cc2ccc(O)cc2)NC(=S)N1Cc1ccccc1 (stereo not drawn),inactive
13,Clc1ccc(C=NC23CN4CN(CN(C4)C2)C3)cc1,inactive
14,CC(C)CC(=O)NC(=S)NNC(=O)c1cccc([N+](=O)[O-])c1,inactive
15,Cc1[nH][nH]c(=O)c1C(c1ccc(-c2ccc(Cl)cc2)o1)c1c(C)[nH][nH]c1=O,inactive
16,O=C(Oc1ccc(C(=S)N2CCOCC2)cc1)c1ccc(F)cc1,inactive
17,COC(=O)c1ccc(C2C3=C(Nc4nnnn42)c2ccccc2OC3)cc1 (stereo not drawn),inactive
18,Clc1ccc(-c2nc3ccccn3c2CN2CCSCC2)cc1,inactive
19,CCOCc1nnc(NC(=O)CCC2CCCCC2)s1,inactive
20,Cc1ccc2nc(-c3ccc(NC(=O)CN(C)S(=O)(=O)c4ccccc4)cc3)sc2c1,inactive
21,Cc1ccc(N/C(N)=N/c2nc(C(F)(F)F)cc(C(F)(F)F)n2)cc1,inactive
22,Cc1cccc(NC(=O)C(C)N2C(=O)C3C4CC(C(Br)C4Br)C3C2=O)c1 (stereo not drawn),inactive

row,Compound,outcome
1,O=c1cc(CSc2ccccn2)nc(N2CCN(c3ccccc3)CC2)[nH]1,inactive
2,CCN(c1cccc(C)c1)S(=O)(=O)c1ccc(-c2coc(C)n2)cc1,inactive
3,CC(C)CC(=O)N/C(N)=N/c1nc2ccccc2s1,inactive
4,Cc1nn(-c2ccccc2)c2c1C(c1ccc(F)cc1)C(C#N)=C(N)O2 (stereo not drawn),inactive
5,CCOc1ccc(C(=O)NC2CCN(S(=O)(=O)CC)CC2)cc1,inactive
6,CCOC(=O)CNC(=O)CSc1nc2cccnc2n1CC,inactive
7,Cc1nc(C)c(-c2csc(NCCc3ccccc3)n2)s1,inactive
8,C(=N\n1cnnc1)/c1cccnc1,inactive
9,Cc1cccc(NC(=O)COc2ccccc2C)n1,inactive
10,O=C(Nc1ccc(Br)cc1F)C1CC(=O)N(C2CCCCC2)C1 (stereo not drawn),inactive
11,COc1ccc(Cc2nc(-c3ccccn3)no2)cc1OC,inactive
12,COC(=O)c1ccc(COC(=O)C2CCN(S(=O)(=O)c3c(Cl)cccc3Cl)CC2)o1,inactive
13,COCC(C)NC(=O)c1ccc(Cl)c(Cl)c1 (stereo not drawn),inactive
14,CCOc1ccc(C2=CC(c3ccccc3)n3ncnc3N2)cc1 (stereo not drawn),inactive
15,CCOC(=O)Cc1csc(SCc2cc(=O)oc3cc(O)ccc23)n1,inactive
16,O=C(Nc1ccc(Cl)cc1)Nc1ccc(Oc2cccnc2)nc1,inactive
17,O=C(COc1ccc(Cl)cc1)NC(=S)Nc1ccccc1N1CCOCC1,inactive
18,N#CC1=C(N)Oc2c(sc3ccccc23)C1c1ccco1 (stereo not drawn),inactive
19,O=C(CN1CCN(c2ccccn2)CC1)NC1CCCCC1,inactive
20,COc1ccc(S(=O)(=O)N2CCOCC2)c(C)c1C,inactive
21,Cc1cc2ncn(CCCCOc3ccccc3)c2cc1C,inactive
22,CCN(CC)c1ccc2oc(=O)c(C)nc2c1,inactive

row,Compound,outcome
1,CN1C(CC(=O)Nc2ccc(Br)cc2)c2ccccc2CC1(C)C (stereo not drawn),inactive
2,COc1ccc(C(=O)NC(=S)NC2CCCCC2)cc1,inactive
3,O=C(Nc1ccccc1Cl)N1CCN(c2ccc3nncn3n2)CC1,inactive
4,COC(=O)c1c(NC(=O)c2c(Cl)cnn2C)sc(C)c1C,inactive
5,CCOC(=O)c1[nH]c2ccc(C)cc2c1N=C(C)N(C)C,inactive
6,Cc1cccc(Cn2cnc3c(N)c(C)c(C)cc32)c1,inactive
7,Cc1ccc(OC(=O)c2cc3ccccc3o2)cc1,inactive
8,CCOC(=O)c1cn(Cc2cccc(C)c2)nn1,inactive
9,C=CCNC(=O)c1csc(-c2ccccc2)n1,inactive
10,O=C(c1cccs1)C1C(c2ccc(Br)cc2)NC(=S)NC1(O)C(F)(F)F (stereo not drawn),inactive
11,CC(=O)Nc1ccc(OC(=O)COc2ccc(Br)cc2)cc1,inactive
12,O=C(c1ccc(O)cc1)c1ccc(C(=O)O)c(C(=O)O)c1,inactive
13,O=C1Cc2ccccc2Sc2ccc(Cl)cc21,inactive
14,CC(Oc1ccc(F)cc1)C(=O)Nc1ccccc1C(=O)NC1CC1 (stereo not drawn),inactive
15,O=C(c1ccc(OC2CCN(C(=O)c3cccnc3)CC2)cc1)N1CCCCCC1,inactive
16,O=C(COC(=O)c1ccc(NS(=O)(=O)c2cccs2)cc1O)Nc1ccc(F)cc1,inactive
17,COc1cc(C(F)(F)F)nc2c(Br)c(C(C)(C)C)nn12,inactive
18,Cc1cc(Nc2cc(N3CCN(C)CC3)nc(Sc3ccc(NC(=O)C4CC4)cc3)n2)n[nH]1,inactive
19,CC(=O)N1c2ccc(S(=O)(=O)N3CCCC(C(=O)Nc4cccc(Cl)c4)C3)cc2CC1C (stereo not drawn),inactive
20,CCCCOC(=O)CNc1nnc(SCC(=O)OCC)[nH]c1=O,inactive
21,COc1ccc(OC)c(Nc2nc3ccccc3n3cnnc23)c1,inactive
22,Fc1cccc(Cl)c1COc1ccc(-c2nnco2)cc1,inactive
